The term AC50 denotes the midpoint of the concentration-response curve, whichever way the signal moves.

The structures appear in SMILES notation. Records with an inconclusive call do not appear. The source made the active and inactive calls. The calls were made as follows: active = hit-call score of the fitted dose curve at least 0.9, where 1 is the maximum; inconclusive = response in the unintended direction; inactive = score below 0.9.

The first assay can be described thus: ACEA_AR_agonist_AUC_viability: ACEA Biosciences xCELLigence Real-Time Cell Analysis on Androgen Receptor Agonism for Viability (AID 2283775). The procedure, abridged:
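Real-time impedance tracking of 22Rv1 growth, readings every 5 min for 5 h then hourly; area-under-curve viability endpoint at 80 hours, relative to DMSO. Compounds at eight concentrations, 1:4 steps, top 100 uM, n = 2.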
With `CC(=O)OC(C)(C)C1CC=C(C)CC1` (stereo not given), the compound was called inactive.

For the compound `OCC=Cc1ccccc1`, the compound was called inactive.

On to `CCCCCCCCOC(C)=O`, for which the result was inactive.

Take `COc1ccc(OC)cc1`: the compound was called inactive.

Take `CCO[Si](CC)(OCC)OCC`: the outcome was inactive.

On to `CCCC(O)C(CC)CO` (stereo not given), for which the call was inactive.

Take `CC(C)(C)C1CCC(O)CC1` (stereo not given): the compound was classed as inactive.

The nature of a further assay: ACEA_AR_antagonist_AUC_viability: ACEA Biosciences xCELLigence Real-Time Cell Analysis on Androgen Receptor Antagonism for Viability (AID 2283776).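 Also: 22Rv1 human prostate cancer cells growing on impedance electrode plates; hits lower the growth signal relative to DMSO meaning cytotoxicity.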 In outline: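 Viability endpoint from label-free cell-index monitoring: 22Rv1 cultures treated with an eight-point 1:4 dilution series starting at 100 uM final, AUC at 80 h fitted against DMSO.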
As for `CN1CCc2cccc3c2[C@H]1Cc1ccc(O)c(O)c1-3`, the AC50 is 4.25 µM (active).

As to `CC(=O)Nc1cc(S(=O)(=O)O)cc2cc(S(=O)(=O)O)c(N=Nc3ccccc3)c(O)c12`, the compound was called inactive.

Take `O=C1OC2(c3ccc(O)cc3Oc3cc(O)ccc32)c2ccccc21`: the outcome was inactive.

For the origin of these results see PubChem BioAssay (EPA / NIEHS).
